Results from the supplement of paper PMC13380429.

Assays:
[1] = test system: Vero E6 infected with SARS-CoV-2; test: morphology score (similarity to uninfected cells); higher = more like uninfected cells; conditions: 24 h
[2] = test system: Vero E6 infected with SARS-CoV-2; test: SARS-CoV-2 infection rate relative to infected DMSO; higher = more infection, active = 60 or less; conditions: 24 h

| Compound | morphology score [1] | SARS-CoV-2 infection rate [2] |
| --- | --- | --- |
| COc1cccc2c1c(O)c(C(=O)N(C)c1ccc(C(F)(F)F)cc1)c(=O)n2C [tasquinimod] (10 µM) | 0.168 | 92% (inactive) |
| CCOc1ccc(-c2nc(-c3cccc4c3CCC4NCCO)no2)cc1OCC (stereo not drawn) (10 µM) | 0.847 | 12% (active) |
| Oc1cc(O)c2c(c1)O[C@H](c1ccc(O)c(O)c1)[C@@H](O)C2 [cianidanol] (10 µM) | -0.0417 | 110% (inactive) |
| c1ccc2c(Oc3nc(Nc4ccc(N5CCOCC5)cc4)c4ncn(C5CCCCC5)c4n3)cccc2c1 [purmorphamine] (10 µM) | -0.227 | 113% (inactive) |
